Assay results from PubChem BioAssay AID2391 (Southern Research Specialized Biocontainment Screening …, 2010).
Among all 310,000 compounds or so, about 410 (0.13%) were called active. Roughly 2% stayed inconclusive and do not appear here. No rule for the calls is given here. Not all results are given here. Measured potencies and affinities stand elsewhere.

test: RSV antiviral activity via CPE protection, HEp-2 cells, primary 10 µM value included (AID 2391); conditions: RSV-induced CPE inhibition, at 10 µM, active compounds read high

CPE inhibition, inactive:
O=C(Nc1ccncc1)c1c(Cl)cccc1Cl 0%
Cc1c(C)c2c(OCC(=O)N3CCC[C@H]3C(=O)O)cc3c(c2oc1=O)CCC(C)(C)O3 0.96%
O=C(Nc1ccc(Cl)c(C(F)(F)F)c1)[C@@H]1CC=C[C@@H]2CCN(Cc3ccc(Cl)c(Cl)c3)C(=O)[C@@H]21 7.28%
O=C(Nc1ccc(Cl)c(C(F)(F)F)c1)[C@@H]1CC=C[C@@H]2CCN(Cc3ccccc3)C(=O)[C@@H]21 2.53%
COc1ccc(OC)c(Nc2nc3nonc3nc2N2CCCCC2)c1 1.59%
COc1ccccc1NC(=O)COc1ccc2ccccc2c1 4.1%
O=C(Cc1cccc2ccccc12)Nc1ccc(O)cc1C(=O)O 2.4%
O=C(COc1ccc2ccccc2c1)Nc1cccc(C(=O)Nc2ccccc2C(=O)O)c1 20.8%
COc1cc(NC(=O)CCCOc2ccc(Cl)cc2Cl)c(C(=O)O)cc1OC 6.77%
O=C(Cc1ccccc1C(=O)O)Nc1cccc2ccccc12 1.4%
O=C(CCCOc1ccc(Cl)cc1Cl)Nc1ccc(O)cc1C(=O)O 0.3%
Cc1ccc(Cl)cc1N(C(=O)c1csnn1)C(C(=O)NC1CCCC1)c1ccco1 (stereo unspecified) 1.87%
O=C(CN1C(=O)NC2(CCCCCC2)C1=O)Nc1ccc2c(c1)CCC2 2.7%
O=C(NCC(c1ccco1)N1CCCCC1)c1ccc(NS(=O)(=O)c2ccc(F)cc2)cc1 (stereo unspecified) 3.02%
COc1ccc(-c2noc(CN3CCN(c4ccccc4)CC3)n2)cc1 -0.23%
Cc1cccc(NC(=O)c2ccc(S(=O)(=O)N3CCCC3)cc2)c1C 1.87%
CC(OC(=O)c1cccn1C)C(=O)Nc1ccc2c(c1)OCO2 (stereo unspecified) 2.62%
CCN(CC(=O)Nc1ccc(Br)cc1)C(=O)c1nc2nc(C)cc(C)n2n1 1.87%
CC(C)(C)N1C(=O)c2ccc(C(=O)Nc3cc(C(=O)O)cc(C(=O)O)c3)cc2C1=O 0.7%
COC(=O)c1cccc(NC(=O)c2ccc3c(c2)C(=O)N(C(C)(C)C)C3=O)c1 9.97%
CCCOC(=O)Cn1cnc2scc(-c3ccc(C)cc3)c2c1=O 0.39%
COc1ccc(N=C2C(=Nc3ccc(OC)cc3)N(c3ccc(OC)cc3)C(=S)N2c2ccccc2)cc1 0.02%
COc1ccc(N=C2C(=Nc3ccc(OC)cc3)N(c3ccc(OC)cc3)C(=S)N2C)cc1 0.37%
Cc1cc(OC(C(=O)O)c2ccccc2)c2c(C)c(Cc3ccccc3)c(=O)oc2c1 (stereo unspecified) 11.6%
CCOC(=O)Cc1c(C)c2ccc(N(CC)CC)cc2oc1=O 57.9%
Cc1cc(O)c2c(C)c(CC(=O)N3CCN(C(=O)C4COc5ccccc5O4)CC3)c(=O)oc2c1 (stereo unspecified) 6.34%
Cc1c(CC(=O)N2CCN(C(=O)C3COc4ccccc4O3)CC2)c(=O)oc2cc(O)ccc12 (stereo unspecified) 0.83%
COC(=O)Cc1c(C)c2c(O)cc(C)cc2oc1=O 6.65%
Cc1coc2c1c(C)cc1oc(=O)c(Cc3ccccc3)c(C)c12 1.6%
C=CCN(CC(=O)Nc1c(C)cccc1CC)C(=O)SCCC 0.77%
Cc1[nH]c(C)c(S(=O)(=O)Nc2ccc(OC(F)(F)F)cc2)c1C(=O)N1CCCCC1 1.31%
C#CCOc1nc2c(c(=O)n(C)c(=O)n2C)n1Cc1ccccc1 6.97%
CCc1ccc(-c2cc(C(=O)N3N=C(C(F)F)CC3(O)C(F)F)c3ccccc3n2)cc1 (stereo unspecified) -3.61%
CC1c2cc3c(cc2CCN1C(=O)c1cccc(F)c1)OCCCO3 (stereo unspecified) 2.63%
CCCCc1ncc(CN2CCC(n3nccc3NC(=O)c3ccccc3Cl)CC2)[nH]1 0.19%
O=C(O)c1cc(-c2ccc(/C=C3\NC(=O)N(c4ccccc4)C3=O)o2)ccc1Cl 4.99%
Cc1ccc(N2NC(=O)/C(=C/c3ccc(-c4ccc(Cl)c(C(=O)O)c4)o3)C2=O)cc1 0.38%
Cc1cccnc1NC(=O)c1ccc(OCc2c(C)noc2C)cc1 1.6%
CCOc1ncccc1C(=O)Nc1nc(C(C)(C)C)cs1 0.68%
CC(C)(C)c1csc(NC(=O)c2cccnc2Cl)n1 1.36%
COc1ccc(CC2(CO)CCN(Cc3ccc(OC(F)(F)F)cc3)CC2)cc1 13.9%
COc1ccccc1NC(=O)Nc1nc(CC(=O)Nc2ccc(OC)c(OC)c2)cs1 -1.37%
Cc1cc(OCc2cc(C(=O)N(C)CCOc3ccccc3)no2)cc(C)c1Cl 13.7%
O=C(NCc1ccccc1Cl)C1CCCN(S(=O)(=O)c2cccc3nonc23)C1 (stereo unspecified) 0.66%
COc1ccccc1CNC(=O)C1CCCN(S(=O)(=O)c2cccc3nonc23)C1 (stereo unspecified) 0.88%
COc1ccc(CNC(=O)C2CCN(S(=O)(=O)c3cccc4nonc34)CC2)cc1 0.73%
O=C(NCc1ccc(Cl)cc1)C1CCN(S(=O)(=O)c2cccc3nonc23)CC1 5.35%
O=C(NNC(=O)C12CC3CC(CC(C3)C1)C2)c1ccccn1 1.78%
C/C(CC(=O)Nc1cc(C)ccn1)=N\NC(=O)C(=O)NC(C)C -0.96%
CC(=O)C1[C@H](N(C)C)CC2C3CC=C4CC(O)CC[C@]4(C)C3CC[C@@]21C (stereo partly specified) 0.54%
CC12CCC(O)CC1=CCC1C2CCC2(C)C1CCC21CCC(=O)O1 (stereo unspecified) 7.71%
CCN(CC)S(=O)(=O)c1ccc(N2C(=O)CC2(/C=C/c2ccccc2)C(=O)NC2CCCC2)cc1 (stereo unspecified) 4.54%
Cc1c(Cl)ccc2c(C(=O)NCCCn3nccc3C)cc(-c3ccccn3)nc12 13.8%
Cc1nnc(NC(=O)CSc2ccc(-c3cccnc3)nn2)s1 2.73%
Cn1c(COc2nnc(-c3ccc(Cl)cc3)c3ccccc23)nc2ccccc21 5.55%
Cc1nnc(OCc2nc3ccccc3n2C)c2ccccc12 6.77%
